# According to the supplement of paper PMC11006884:
# Targets with a hit are over-represented here; the source holds about 6,500 in all. About 2% of all pairs of compound and target were hits. Unmarked numbers belong to inactive results.
# Compound: COC(=O)C#Cc1ccccc1 [methyl 3-phenylpropiolate]
# Test: log2 ratio of iodoacetamide-alkyne labeling of the cysteine site, DMSO over compound (competition); higher = stronger covalent engagement of the cysteine by the compound, active = 1 or more
# Conditions: 500 µM; treatment time 1 h; system: HEK293T cell lysate
# In short: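 After 1 h at ambient temperature with vehicle or electrophile (500 µM), HEK293T lysate (2 mg/mL) was labelled for 1 h with iodoacetamide alkyne and clicked to sCIP-TMT reagents. Pooled samples were trypsin-digested overnight at 37 °C, streptavidin-enriched, acid-eluted and analysed by Orbitrap Eclipse LC-MS/MS with FAIMS, then quantified in FragPipe over three replicates with duplicate channels. A cysteine's log2 competition ratio is its mean control-channel over mean compound-channel reporter intensity. Cysteines quantified in only one replicate were not included.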
# Chain of UniProt Q9NXV2 (Q9NXV2 whole entry, looked up): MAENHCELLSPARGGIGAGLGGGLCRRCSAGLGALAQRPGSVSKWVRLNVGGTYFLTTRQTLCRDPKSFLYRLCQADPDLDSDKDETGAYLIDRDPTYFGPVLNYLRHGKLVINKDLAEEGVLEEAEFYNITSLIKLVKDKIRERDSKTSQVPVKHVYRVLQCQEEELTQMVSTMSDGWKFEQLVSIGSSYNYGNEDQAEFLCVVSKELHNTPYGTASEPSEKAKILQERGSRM
# Chain of UniProt Q9Y570 (Q9Y570 whole entry, looked up): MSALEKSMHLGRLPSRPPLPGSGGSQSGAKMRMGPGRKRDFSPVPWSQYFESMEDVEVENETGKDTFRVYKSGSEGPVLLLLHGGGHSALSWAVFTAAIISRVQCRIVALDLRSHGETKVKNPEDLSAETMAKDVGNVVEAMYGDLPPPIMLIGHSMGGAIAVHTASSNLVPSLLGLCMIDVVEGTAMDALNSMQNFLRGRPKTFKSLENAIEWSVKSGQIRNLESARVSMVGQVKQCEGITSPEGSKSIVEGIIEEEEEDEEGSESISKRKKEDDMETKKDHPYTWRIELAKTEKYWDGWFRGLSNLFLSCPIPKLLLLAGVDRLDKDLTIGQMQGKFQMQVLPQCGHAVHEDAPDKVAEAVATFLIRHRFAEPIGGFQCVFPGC
# Chain of UniProt Q9NRP0 (Q9NRP0 whole entry): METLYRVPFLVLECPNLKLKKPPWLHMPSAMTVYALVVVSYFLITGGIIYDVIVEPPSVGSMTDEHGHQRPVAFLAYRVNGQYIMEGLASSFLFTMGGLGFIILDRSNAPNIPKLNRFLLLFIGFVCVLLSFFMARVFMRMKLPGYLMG
# Chain of UniProt Q9NVP2 (Q9NVP2 whole entry, looked up): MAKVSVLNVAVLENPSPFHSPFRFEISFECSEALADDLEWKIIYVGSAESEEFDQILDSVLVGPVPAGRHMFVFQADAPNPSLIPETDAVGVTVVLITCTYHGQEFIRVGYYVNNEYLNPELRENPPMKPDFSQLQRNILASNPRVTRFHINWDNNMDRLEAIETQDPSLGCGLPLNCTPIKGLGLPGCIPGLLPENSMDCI
# Chain of UniProt Q9NZM3 (Q9NZM3 whole entry, looked up): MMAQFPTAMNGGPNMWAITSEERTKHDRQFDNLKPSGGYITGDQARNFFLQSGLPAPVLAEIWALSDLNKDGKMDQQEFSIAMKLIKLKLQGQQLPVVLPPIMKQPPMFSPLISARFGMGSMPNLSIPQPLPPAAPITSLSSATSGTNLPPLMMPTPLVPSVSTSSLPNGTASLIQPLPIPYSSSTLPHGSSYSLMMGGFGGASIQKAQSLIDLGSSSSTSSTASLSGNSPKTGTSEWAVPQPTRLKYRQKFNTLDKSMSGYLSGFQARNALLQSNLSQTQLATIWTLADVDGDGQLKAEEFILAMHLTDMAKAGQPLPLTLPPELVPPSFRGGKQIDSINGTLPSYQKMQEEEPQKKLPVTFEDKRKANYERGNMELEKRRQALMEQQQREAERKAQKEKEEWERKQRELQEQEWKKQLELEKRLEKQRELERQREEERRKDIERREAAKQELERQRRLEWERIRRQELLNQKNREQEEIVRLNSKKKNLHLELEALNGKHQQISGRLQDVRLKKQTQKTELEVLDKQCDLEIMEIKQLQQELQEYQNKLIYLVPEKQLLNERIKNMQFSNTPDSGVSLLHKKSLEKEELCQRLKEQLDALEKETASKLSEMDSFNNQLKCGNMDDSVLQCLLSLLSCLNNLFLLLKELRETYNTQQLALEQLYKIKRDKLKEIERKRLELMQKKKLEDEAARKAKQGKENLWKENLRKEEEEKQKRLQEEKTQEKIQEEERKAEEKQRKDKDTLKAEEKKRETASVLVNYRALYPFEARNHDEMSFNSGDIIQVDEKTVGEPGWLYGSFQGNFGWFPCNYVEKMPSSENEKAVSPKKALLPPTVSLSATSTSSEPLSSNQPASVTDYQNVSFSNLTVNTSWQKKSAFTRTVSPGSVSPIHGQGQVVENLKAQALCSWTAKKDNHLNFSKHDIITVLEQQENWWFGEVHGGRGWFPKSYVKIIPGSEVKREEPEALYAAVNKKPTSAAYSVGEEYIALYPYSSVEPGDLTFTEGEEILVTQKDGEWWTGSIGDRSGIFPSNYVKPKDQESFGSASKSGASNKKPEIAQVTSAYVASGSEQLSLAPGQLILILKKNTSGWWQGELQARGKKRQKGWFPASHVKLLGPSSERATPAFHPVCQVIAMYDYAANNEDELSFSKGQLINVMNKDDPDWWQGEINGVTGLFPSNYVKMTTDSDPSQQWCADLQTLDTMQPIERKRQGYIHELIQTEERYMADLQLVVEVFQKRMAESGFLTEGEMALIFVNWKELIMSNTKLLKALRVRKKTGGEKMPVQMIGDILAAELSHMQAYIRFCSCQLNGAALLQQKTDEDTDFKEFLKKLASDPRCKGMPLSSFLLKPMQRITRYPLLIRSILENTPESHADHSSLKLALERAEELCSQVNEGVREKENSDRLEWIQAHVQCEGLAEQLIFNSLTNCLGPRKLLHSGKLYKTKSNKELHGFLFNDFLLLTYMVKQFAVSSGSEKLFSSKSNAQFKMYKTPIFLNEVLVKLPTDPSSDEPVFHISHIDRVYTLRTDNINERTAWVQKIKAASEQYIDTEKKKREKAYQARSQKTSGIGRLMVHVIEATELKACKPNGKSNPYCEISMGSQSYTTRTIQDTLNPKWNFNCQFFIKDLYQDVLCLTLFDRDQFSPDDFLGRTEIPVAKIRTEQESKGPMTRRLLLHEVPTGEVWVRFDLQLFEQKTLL
# Chain of UniProt Q9C0C9 (Q9C0C9 whole entry, looked up): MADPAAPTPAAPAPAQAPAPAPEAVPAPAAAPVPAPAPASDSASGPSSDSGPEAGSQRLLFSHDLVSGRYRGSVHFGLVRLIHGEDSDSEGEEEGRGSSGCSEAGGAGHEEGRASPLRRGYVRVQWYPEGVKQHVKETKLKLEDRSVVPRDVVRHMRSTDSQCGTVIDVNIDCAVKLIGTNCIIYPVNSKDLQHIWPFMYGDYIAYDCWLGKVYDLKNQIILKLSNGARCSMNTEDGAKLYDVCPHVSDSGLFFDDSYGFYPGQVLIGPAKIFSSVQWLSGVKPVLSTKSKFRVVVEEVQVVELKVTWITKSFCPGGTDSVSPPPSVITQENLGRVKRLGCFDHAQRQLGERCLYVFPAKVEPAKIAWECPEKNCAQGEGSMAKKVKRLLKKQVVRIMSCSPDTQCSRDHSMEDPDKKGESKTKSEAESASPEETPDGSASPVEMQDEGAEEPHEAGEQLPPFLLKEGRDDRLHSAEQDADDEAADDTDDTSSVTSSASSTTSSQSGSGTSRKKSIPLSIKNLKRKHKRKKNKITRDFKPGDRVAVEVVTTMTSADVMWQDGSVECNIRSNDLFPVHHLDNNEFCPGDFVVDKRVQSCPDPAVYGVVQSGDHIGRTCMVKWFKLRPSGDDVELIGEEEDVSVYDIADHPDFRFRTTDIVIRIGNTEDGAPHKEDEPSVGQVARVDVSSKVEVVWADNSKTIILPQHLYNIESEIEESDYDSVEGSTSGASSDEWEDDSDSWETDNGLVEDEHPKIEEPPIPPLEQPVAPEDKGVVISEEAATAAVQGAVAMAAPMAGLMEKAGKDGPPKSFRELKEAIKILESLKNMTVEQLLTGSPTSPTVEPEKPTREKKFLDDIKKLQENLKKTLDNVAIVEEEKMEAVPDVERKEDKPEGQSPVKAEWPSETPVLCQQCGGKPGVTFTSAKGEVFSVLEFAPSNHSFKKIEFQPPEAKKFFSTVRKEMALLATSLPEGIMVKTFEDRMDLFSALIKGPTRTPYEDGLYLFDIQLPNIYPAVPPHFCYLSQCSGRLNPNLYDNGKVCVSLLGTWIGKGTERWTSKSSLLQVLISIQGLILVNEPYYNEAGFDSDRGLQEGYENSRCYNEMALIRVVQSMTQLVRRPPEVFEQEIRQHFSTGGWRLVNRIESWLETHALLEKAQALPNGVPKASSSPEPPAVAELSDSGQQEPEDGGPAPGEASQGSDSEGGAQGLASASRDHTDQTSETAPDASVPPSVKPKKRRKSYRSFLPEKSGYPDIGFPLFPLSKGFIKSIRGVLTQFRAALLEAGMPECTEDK
# Chain of UniProt Q9NSD9 (Q9NSD9 whole entry, looked up): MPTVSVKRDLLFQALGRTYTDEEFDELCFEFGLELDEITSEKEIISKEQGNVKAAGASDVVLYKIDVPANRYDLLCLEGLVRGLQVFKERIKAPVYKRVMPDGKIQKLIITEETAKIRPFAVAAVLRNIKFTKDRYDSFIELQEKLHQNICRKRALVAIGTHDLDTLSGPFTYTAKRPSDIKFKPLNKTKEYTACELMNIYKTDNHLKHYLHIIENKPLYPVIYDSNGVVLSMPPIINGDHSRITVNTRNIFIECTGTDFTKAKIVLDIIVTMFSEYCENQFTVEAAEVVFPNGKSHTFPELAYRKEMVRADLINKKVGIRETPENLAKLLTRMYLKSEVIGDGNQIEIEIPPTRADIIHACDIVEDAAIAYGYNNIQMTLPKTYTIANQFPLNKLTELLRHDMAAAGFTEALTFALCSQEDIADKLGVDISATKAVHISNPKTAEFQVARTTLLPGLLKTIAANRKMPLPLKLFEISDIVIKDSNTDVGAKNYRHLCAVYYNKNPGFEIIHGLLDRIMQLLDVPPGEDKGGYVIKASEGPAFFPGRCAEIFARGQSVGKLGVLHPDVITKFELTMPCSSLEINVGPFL
# Chain of UniProt Q9NQR4 (Q9NQR4 whole entry, looked up): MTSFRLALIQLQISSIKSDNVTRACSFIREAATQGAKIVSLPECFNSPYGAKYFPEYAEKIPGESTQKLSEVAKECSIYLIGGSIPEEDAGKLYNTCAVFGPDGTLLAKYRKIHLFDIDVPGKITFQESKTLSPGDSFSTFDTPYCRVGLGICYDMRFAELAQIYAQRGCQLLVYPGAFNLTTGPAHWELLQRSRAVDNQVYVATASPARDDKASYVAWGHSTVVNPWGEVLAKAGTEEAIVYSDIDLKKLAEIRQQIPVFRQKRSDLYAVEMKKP
row,Target,log2 ratio of iodoacetamide-alkyne labeling
1,OSTC C14 (UniProt Q9NRP0),0.193
2,RPRD1B C234 (UniProt Q9NQG5),0.513
3,SPATA5L1 C78 (UniProt Q9BVQ7),0.204
4,MRPS7 C152 (UniProt Q9Y2R9),-0.102
5,PPME1 C386 (UniProt Q9Y570),1.48 (active)
6,UniProt Q9Y3B4_C83,0.2
7,MDN1 C3492 (UniProt Q9NU22),0.35
8,TES C196 (UniProt Q9UGI8),0.308
9,NIT2 C146 (UniProt Q9NQR4),0.119
10,KCTD5 C28 (UniProt Q9NXV2),0.129
11,NCDN C3 (UniProt Q9UBB6),1.66 (active)
12,ITSN2 C1194 (UniProt Q9NZM3),-0.296
13,TANC1 C1594 (UniProt Q9C0D5),1.06 (active)
14,ZYG11B C643 (UniProt Q9C0D3),0.222
15,KIDINS220 C412 (UniProt Q9ULH0),0.0082
16,COPS7A C110 (UniProt Q9UBW8),0.0698
17,TBCD C234 (UniProt Q9BTW9),0.281
18,UniProt Q9BVS4_C449,1.18 (active)
19,LANCL2 C49 (UniProt Q9NS86),-0.064
20,RCL1 C13 (UniProt Q9Y2P8),-0.0901

row,Target,log2 ratio of iodoacetamide-alkyne labeling
1,SAE1 C214 (UniProt Q9UBE0),0.502
2,RACGAP1 C419 (UniProt Q9H0H5),0.303
3,DDX56 C286 (UniProt Q9NY93),0.51
4,ATXN10 C354 (UniProt Q9UBB4),1.32 (active)
5,UniProt Q9NUQ3_C56,1.97 (active)
6,GPHN C293 (UniProt Q9NQX3),1.12 (active)
7,NUDT5 C76 (UniProt Q9UKK9),0.157
8,MBNL1 C27 (UniProt Q9NR56),0.203
9,HEG1 C1360 (UniProt Q9ULI3),1.36 (active)
10,UniProt Q9NPA3_C62,0.293
11,RNPEP C181 (UniProt Q9H4A4),0.0149
12,TCAF1 C488 (UniProt Q9Y4C2),0.36
13,BRD7 C338 (UniProt Q9NPI1),1.01 (active)
14,ASF1B C172 (UniProt Q9NVP2),1.22 (active)
15,TLN1 C2161 (UniProt Q9Y490),-0.0698
16,FARSB C195 (UniProt Q9NSD9),0.621
17,OSBPL3 C203 (UniProt Q9H4L5),0.76
18,UniProt Q9Y678_C129,0.51
19,UBE2O C400 (UniProt Q9C0C9),-0.416
20,UniProt Q9C0E8_C149,0.125
